# L major viab: inhibitors of Leishmania major promastigote growth; Leishmania major promastigotes, resazurin fluorescence viability; inhibition, % at 10 µM; actives 9% (n = 200,000); in the data active means inhibition above about 50%;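 further: promastigotes grown with compound for 44 hours at 28 °C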
# WT yeast gro inh: growth inhibition of WT yeast, mitochondrial fusion screen | mitochondrial fusion phenotypic screen, WT strain | actives 2.1% (n = 190,000) | inhibition, % at 10 µM; in the data active means inhibition above about 58%; tested in S. cerevisiae
# Ins promoter up: MIN6 insulin promoter up-regulation | actives 0.3% (n = 190,000) | MIN6 insulin promoter-GFP reporter, high-content imaging; stronger effect = higher value | AID 1625 | z-score at 5 µM;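 active means z-score above 3 at 5 µM with at least 500 cells counted in the well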
# INS promoter inh: TRM-6 insulin promoter activity inhibition | TRM-6 cells (human fetal islet line), insulin promoter-eGFP reporter, imaging; reporter expression induced with tamoxifen | inhibition, % at 2 µM | actives 0.9% (n = 130,000) | AID 1273;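 active means inhibition above the mean plus 3 SD, with well images judged a real hit on visual review, cut at about 60% in these data, passing the limit was not always enough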
# Autophagy mod: alters autophagy in cells; actives 0.98% (n = 190,000); AID 463193; MEF GFP-LC3 puncta imaging; test concentration mostly 10 µM; calls only at 10 µM (by protocol);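 active means percentage of spot-positive cells more than 3 SD above its plate mean, without a fluorescence outlier flag or 80% toxicity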;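 further: spot-positive cell cutoff set from DMSO-treated cells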
# * hit, by the source's call; i = inactive; ? = inconclusive; / = no result given; + = active, no number. A selection: hits, their analogues and other compounds. The true share with any hit is near 11%.
SMILES,L major viab,WT yeast gro inh,Ins promoter up,INS promoter inh,Autophagy mod
CCN1/C(=C2/SC(=S)NC2=O)Sc2ccccc21,76.5*,2.0,-0.87,-35.7,i
CCOC(=O)CNC(=O)CSc1nc2c(C)cccc2cc1CC,-7.2,15.5,0.48,/,i
O=C(O)CCC(=O)NNC(=O)c1cccc(Br)c1,59.6*,-15.8,0.3,-23.7,i
Oc1c(C(Nc2ccccn2)c2ccccn2)ccc2cccnc12 (configuration not stated),99.9*,-15.2,-2.83,/,i
COc1ccc(C2N(c3ccc(C)cc3)CCN2c2ccc(C)cc2)cc1O,10.7,5.4,0.05,33.3,i
CCOC(=O)C(CCCOc1ccc(C(C)CC)cc1)C(=O)OCC (configuration not stated),-1.7,16.5,-0.62,0.0,i
O=S(=O)(NC1c2cccc3cccc(c23)C1N1CCNCC1)c1ccccc1 (configuration not stated),22.9,15.1,0.64,/,i
CCc1cc2c(CN3CCN(C)CC3)cc(=O)oc2cc1O,5.6,3.6,-0.57,0.0,i
O=C(Nc1ccccc1Sc1ccccc1)c1ccc(F)cc1,1.7,77.8*,0.17,10.0,i
Cc1cccc(NC(=O)C2CCN(S(=O)(=O)c3c(C)noc3/C=C/c3ccco3)CC2)n1,98.7*,12.5,-1.29,11.5,i
CCc1ccc2c(c1)C(c1ccncc1)=NNC(c1ccccc1)=N2,55.1*,1.0,0.06,/,i
Cc1nc(NC(=O)CN2CCC(O)(c3ccc(F)cc3)CC2)sc1C,/,/,-0.55,/,/
CC1=CC(C)(C)N2C(=O)C3(C(C#N)=C(N)OC4=C3C(=O)CCC4)c3c(C)c(C)cc1c32 (configuration not stated),13.6,-27.7,0.65,/,i
Cc1ccc2c(CN3CCN(CCO)CC3)cc(=O)oc2c1C,54.9*,5.0,0.16,28.6,i
Cc1ccc(C(=O)NNC(=O)/C=C\C(=O)O)cc1,/,/,-0.54,/,/
COc1ccc(CC(=O)NCc2n[nH]c(=S)n2-c2ccccc2OC)cc1,0.8,-13.4,-0.62,40.0,i
Cc1cc(/C=C\c2nc(O)c([N+](=O)[O-])c(=O)[nH]2)c(C)n1-c1ccccc1,-3.6,5.7,0.1,/,i
CC(=O)c1cc(CN2CCN(Cc3ccc(C)cc3)C(CCO)C2)cs1 (configuration not stated),73.2*,2.0,-0.43,/,i
CC(C)(C)c1ccccc1OCC(=O)NCCC(=O)O,99.0*,0.4,0.32,0.0,i
N#Cc1nc(COc2ccc(Cl)cc2)oc1NCc1ccc2c(c1)OCO2,75.2*,21.9,0.45,-19.4,i
O=C(COC(=O)c1ccccc1C(=O)c1ccccc1)NCc1ccc(F)cc1,5.1,7.4,0.39,/,i
CCCN(CCC)C(=O)Cn1c(=O)c2ccccc2n2c(=S)sc(-c3ccccc3C)c12,97.8*,1.8,0.03,-21.4,i
Cc1cccc(C(=O)Nc2ccccc2C(=O)OCc2c(C)noc2C)c1,0.2,7.3,-0.78,-75.8,i
CN1CCN(C(=O)c2ccc(S(=O)(=O)c3ccc(Br)cc3)cc2)CC1,0.2,-9.7,/,/,i
COc1ccccc1C(c1nnnn1Cc1ccco1)N1CCN(c2cccc(C)c2C)CC1 (configuration not stated),74.2*,28.4,/,-62.1,i
SMILES,L major viab,WT yeast gro inh,Ins promoter up,INS promoter inh,Autophagy mod
CCCN(CCC)C(=O)Cn1c(=O)c2sccc2n2c(=S)sc(-c3ccccc3)c12,-7.1,-7.6,-0.11,/,+
O=c1c2c3c(sc2n(CCN2CCOCC2)c(=O)n1Cc1ccco1)CCCCC3,24.1,-11.9,/,/,i
CCCCn1c(=N)n(CC(=O)c2ccco2)c2ccccc21,11.4,12.5,-0.06,13.9,i
CC(C)OC(=O)COc1ccc(-c2ccccc2)cc1,-7.9,-9.4,-0.19,-6.2,i
Cc1cccc(C(=O)N2CCc3cc(-c4nc(NC(=O)Cn5nnc6ccccc6c5=O)sc4C)ccc32)c1,8.0,-16.6,-0.77,/,i
COC(=O)Cn1cc(/C=C(/C#N)C(=O)N2CCOCC2)c2ccccc21,-4.2,-20.4,-0.15,/,i
COc1cccc(CN2CCN(C(=S)NCc3ccc(Cl)cc3)CC2)c1,88.6*,66.8*,-0.8,/,i
COc1cc(COCC(O)CN2CCN(Cc3ccccc3)CC2)cc(OC)c1OC (configuration not stated),88.4*,-1.4,-1.52,/,i
Cc1ccccc1OCC(O)CN1CCCCC1 (configuration not stated),13.4,-11.7,1.45,0.0,i
O=C(CCc1nnc(Cc2ccc(-c3ccccc3)cc2)o1)NCCc1cccnc1,5.0,-4.4,-0.5,/,i
CC(C)CNC(=O)C1CC(=O)OC12CCCCC2 (configuration not stated),-3.6,8.4,/,-90.9,i
CN1CCN(C(=S)Nc2cc([N+](=O)[O-])ccc2Cl)CC1,66.5*,5.2,-0.26,14.8,i
Cc1cc(NC(=O)CCC(=O)N(CCC(C)C)CC(=O)NCC2CCCO2)no1 (configuration not stated),-9.4,-11.4,/,/,i
CC(C)CCN1CCN(C2CCN(c3ccccc3)CC2)CC1CCO (configuration not stated),89.0*,-14.7,-0.31,/,i
C/C(=N\NC(=O)c1ccn(C)n1)c1ccc(NC(=O)C2CCCC2)cc1,-4.8,-0.2,0.4,71.4*,i
CC(C)(C)c1cccc(/C=N/O)c1O,52.5*,6.5,0.4,/,i
O=C(Cn1nnc(-c2ccccc2NC(=O)c2cccs2)n1)Nc1ccccc1,-1.0,0.3,-0.39,14.7,i
CSc1ncc(CN2CCN(C3CCCCC3)C(CCO)C2)cn1 (configuration not stated),-5.8,-17.2,-1.3,/,i
C=CCn1c(O)c(N=NC(=O)c2cccnc2)c2cc(Br)ccc21,/,/,-0.65,/,/
Cc1noc(C)c1COc1cccc(C(=O)OCC(=O)N2CC(=O)Nc3ccccc32)c1,2.2,7.1,-0.37,-209.1,+
ClC(Cl)(c1nnnn1-c1ccccc1)c1nnnn1-c1ccccc1,49.9,87.6*,-0.06,-18.5,i
COc1ccc(CSCC(=O)N/N=C/c2ccccc2O)cc1,67.8*,10.7,0.19,75.0*,+
N#C/C(=C/c1ccc(N2CCOCC2)c([N+](=O)[O-])c1)C(N)=O,1.6,1.4,-0.03,?,i
